A short description of test [1]: compound effects on lung adenocarcinoma cell viability – A549, calcein-AM fluorescence, 48 h, basal, profiling panel (AID 1162). To be noted: higher = more signal.
Test [2] can be described thus: compound effects on differentiated 3T3-L1 adipocyte viability – cell-based, 3T3-L1 adipocytes, calcein-AM fluorescence, 48 h, basal, profiling panel (AID 1163). To be noted: 3T3-L1 adipocytes viability, higher = more signal.
Test [3] is described as follows: compound effects on hepatocellular carcinoma cell viability – HepG2, calcein-AM fluorescence, 48 h, basal, profiling panel (AID 1164). To be noted: higher = more signal.
A short description of test [4]: compound effects on multiple myeloma cell viability – MM1S, calcein-AM fluorescence, 48 h, basal, profiling panel (AID 1165).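 Also: viability of MM1S multiple myeloma cells under basal unstimulated conditions.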 To be noted: higher = more signal.
A short description of test [5]: calcein-AM signal in unstimulated myeloma cells – cell-based, calcein-AM fluorescence, 48 h, PK04 Diversity Set, profiling panel (AID 1166).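 Also: cells grown under basal conditions without added stimulus.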 To be noted: RPMI8226 myeloma viability, higher = more signal.
A short description of test [6]: JC-1 mitochondrial signal, unstimulated HepG2 cells – cell-based, JC-1 fluorescence, 24 h, 100 nL compound, profiling panel (AID 1167). To be noted: HepG2 mitochondrial potential, higher = more signal.
Test [7] can be described thus: JC-1 mitochondrial signal, unstimulated adipocytes – cell-based, JC-1 fluorescence, 3T3-L1 adipocytes, 24 h, 100 nL compound, profiling panel (AID 1168). To be noted: JC-1 mitochondrial fluorescence, higher = more signal, called active from +8 up or from −8 down.
Test [8] is described as follows: JC-1 mitochondrial signal, unstimulated myeloma cells – cell-based, JC-1 fluorescence, RPMI8226, 24 h, 100 nL compound, profiling panel (AID 1169). To be noted: JC-1 mitochondrial potential fluorescence, higher = more signal.
The nature of test [9]: JC-1 mitochondrial signal, unstimulated MM1S myeloma – cell-based, JC-1 fluorescence, 24 h, 100 nL compound, profiling panel (AID 1170). To be noted: MM1S mitochondrial potential, higher = more signal.
A short description of test [10]: resazurin metabolic signal in A549 cells – cell-based, resazurin fluorescence, 24 h, PK04 Diversity Set, profiling panel (AID 1171). To be noted: A549 viability, higher = more signal, called active from +8 up or from −8 down.

Calls of active or inactive are those of the source.

This passage reports z-score results from PubChem BioAssay.
Also: test concentration not given here.

As for `C=C(CCCC)C(=O)CC[C@H](OC(C)=O)c1ccc(CO)o1`, the z-score was -0.0395 in test [1]; 1.87 in test [2]; -0.576 in test [3]; -1.65 in test [4]; -0.0314 in [5]; 0.299 in test [6]. In addition, the z-score in [7] was 1.14 (inactive); in test [8], 0.0658; in test [9], 0.376; in [10], -0.485 (inactive).
As to `O=C1O[C@@H](c2ccccc2)[C@@H](c2ccccc2)N2[C@@H](c3ccc(O)cc3)[C@]3(C(=O)Nc4ccc(C#CCCO)cc43)[C@@H](C(=O)N3CCCCCCC3)[C@H]12`, the z-score in [1] was 0.498; in test [2], 0.93; in [3] it was -0.284; in test [4] it was 0.59; in [5] it was -1.24; in [6] it was -1.06. The z-score in test [7] was -0.585 (inactive); in test [8] it was -0.185; in [9], 0.129; in test [10], 0.254 (inactive).
As for `CC(C)(C)OC(=O)CC[C@@]1(C(N)=O)N=C(c2ccc(OCCCO)cc2)O[C@@H]1c1ccccc1N=[N+]=[N-]`, the z-score in [1] was 1.37; in [2] it was 0.337; in test [3] it was 2.25; in test [4], 1.46; in test [5], 0.415; in test [6], 0.221. The z-score was 0.951 (inactive) in test [7], -0.892 in test [8], -0.706 in test [9] and -0.763 (inactive) in test [10].
On to `COc1ccccc1CN1C(=O)c2ccccc2[C@](Cc2ccccc2I)(C(=O)NC2CC2)[C@@H]1c1ccc(CO)cc1`, for which the z-score was -0.741 in test [1]; -0.475 in test [2]; -0.468 in test [3]; -0.664 in [4]; -1.54 in test [5]; 1.32 in [6]. In addition, the z-score in test [7] was 0.424 (inactive); in test [8], -1.04; in test [9], -0.508; in test [10], -0.264 (inactive).
Turning to `CN1C(=O)C2C=CC(C(O)C(C)(C)C)N(Nc3ccccc3)C2C1=O` (stereo not given), the z-score was -0.398 in test [1]; -1.31 in test [2]; 0.19 in [3]; 0.235 in test [4]; -1.08 in [5]; -1.16 in test [6]. The z-score is -0.398 (inactive) in test [7], -0.476 in test [8], -0.178 in test [9] and -0.463 (inactive) in test [10].
For the compound `C=C(C(=O)CC[C@H](OC(=O)c1cccnc1)c1ccccc1OCCO)C(C)C`, the z-score is 0.219 in test [1]; -0.602 in test [2]; -0.967 in test [3]; -2.21 in test [4]; -1.69 in [5]; -1.45 in test [6]. Besides, the z-score was 0.31 (inactive) in test [7], -0.742 in test [8], -0.477 in [9] and 0.626 (inactive) in [10].
Regarding `[N-]=[N+]=Nc1ccccc1C[C@]1(C(=O)N2CCCCC2)N=C(c2ccc(OCCCO)cc2)O[C@H]1c1ccccc1N=[N+]=[N-]`, the z-score in test [1] is -0.0955; in [2] it was 0.164; in [3] it was -2.44; in [4] it was -3.54; in test [5], -3.89; in [6], -0.599. For the same compound, the z-score in [7] is -0.0935 (inactive); in test [8], -1.09; in [9], -2.64; in test [10], -0.909 (inactive).
Turning to `[N-]=[N+]=NCc1ccccc1C[C@]1(C(=O)NCCN2CCOCC2)N=C(c2ccc(OCCCO)cc2)O[C@H]1c1ccccc1CN=[N+]=[N-]`, the z-score in test [1] was 0.0783; in test [2], 1.99; in [3], 0.356; in test [4], -2.14; in test [5] it was -3.34; in [6], 1.27. Also, the z-score is -0.492 (inactive) in test [7], -0.784 in [8], -1.65 in test [9] and -0.403 (inactive) in test [10].
As to `CCCC[C@H]1OB(O)C[C@H]2C1=C(C)Cn1c(=O)n(-c3ccccc3)c(=O)n12`, the z-score was 0.673 in test [1]; 0.465 in test [2]; 0.173 in test [3]; -0.337 in test [4]; -0.108 in test [5]; 0.546 in [6]. In addition, the z-score in [7] was 0.299 (inactive); in test [8], -0.903; in test [9], -0.503; in [10] it was 0.0548 (inactive).
Take `COC(=O)[C@@]1(Cc2ccc(F)cc2)[C@H]2c3cc(C(=O)N4CCCC4)n(CCc4ccc(OC)c(Br)c4)c3C[C@H]2CN1C(=O)c1ccccc1`: the z-score in test [1] is -1.58; in test [2], -0.483; in [3], -2.5; in [4], -1.66; in test [5], -4.69; in test [6], 0.275. Also, the z-score in test [7] was -0.317 (inactive); in test [8] it was -0.626; in test [9], -2.09; in [10] it was -2.3 (inactive).
As for `C=C(CCCC)C(=O)CC[C@@H](OC(=O)c1ccccc1-c1ccccc1C(=O)O)c1ccc(CO)o1`, the z-score is -0.64 in test [1]; 0.498 in test [2]; 0.102 in test [3]; 0.227 in [4]; -0.91 in [5]; -1.24 in test [6]. Besides, the z-score in test [7] is -0.26 (inactive); in [8], 0.479; in test [9], -0.0259; in [10] it was -0.476 (inactive).
As to `CS(=O)(=O)CCOC(=O)C1=CC(c2ccc(CO)cc2)=CC(c2cccs2)N(Cc2cccc(OC(F)(F)F)c2)C=C1C(=O)OCCS(C)(=O)=O` (stereo not given), the z-score in test [1] was 0.0527; in test [2], 0.171; in [3], -1.31; in [4] it was -3.31; in test [5], -3.27; in test [6], -2.84. Moreover, the z-score was 0.384 (inactive) in test [7], -0.722 in test [8], -1.28 in test [9] and -0.481 (inactive) in [10].
In the case of `CCOC(=O)C1=CC[C@@H](c2ccccc2)N(S(=O)(=O)c2ccc(C)cc2)[C@H]1c1ccc(C#N)cc1`, the z-score was 0.423 in test [1]; -0.574 in test [2]; -0.178 in test [3]; -0.306 in test [4]; -0.973 in test [5]; 0.51 in test [6]. In addition, the z-score in test [7] is -1.12 (inactive); in test [8], 0.124; in test [9], -0.725; in [10] it was 1.39 (inactive).
On to `COC(=O)[C@@]1(Cc2ccc(F)cc2)[C@H]2c3cc(C(=O)N4CCCC4)n(Cc4ccc(Cl)c(C(F)(F)F)c4)c3C[C@H]2CN1C(=O)c1ccccc1`, for which the z-score in test [1] is -0.463; in test [2], -0.286; in test [3] it was -0.452; in test [4] it was -0.604; in test [5], -2.4; in test [6], 1.09. Further, the z-score in [7] was -1.33 (inactive); in test [8], -0.673; in test [9], -1.96; in test [10], -1.53 (inactive).
